The term inhibition denotes the drop in the measured response relative to a control, in per cent.

Hit rate of the full screen: of about 190,000 compounds, about 810 (0.43%) were called active. Cut-off read from the data, not from the text of the source: active = inhibition above about 50%; inactive = the rest. This excerpt belongs to a sample that is enriched for actives.

This passage reports inhibition results from PubChem BioAssay AID1209 (Sanford-Burnham Center for Chemical Genomics, 2008).

The target in this experiment is Mannose-6-phosphate isomerase (Homo sapiens) (UniProt P34949). The experiment is described as follows: inhibitors of human PMI, primary screen, biochemical, fluorescence intensity, coupled assay (AID 1209).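 Note: plate controls were DMSO vehicle for no effect and wells lacking substrate for full effect.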 As to conditions: purified PMI enzyme, at 20 µM, stronger effect = higher value.
Sequence of Mannose-6-phosphate isomerase (Homo sapiens) (P34949 whole entry, looked up): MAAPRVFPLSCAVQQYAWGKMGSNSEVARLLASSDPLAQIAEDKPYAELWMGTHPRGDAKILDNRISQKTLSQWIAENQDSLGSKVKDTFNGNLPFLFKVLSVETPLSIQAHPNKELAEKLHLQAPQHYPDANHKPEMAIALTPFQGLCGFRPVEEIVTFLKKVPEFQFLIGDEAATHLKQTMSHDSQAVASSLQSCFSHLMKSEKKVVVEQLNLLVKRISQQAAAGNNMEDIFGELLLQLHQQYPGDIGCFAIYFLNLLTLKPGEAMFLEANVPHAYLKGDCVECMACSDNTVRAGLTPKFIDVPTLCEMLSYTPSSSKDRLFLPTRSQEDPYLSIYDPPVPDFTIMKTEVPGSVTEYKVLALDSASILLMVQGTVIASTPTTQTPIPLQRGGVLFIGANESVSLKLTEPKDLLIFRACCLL
In the case of `CCN(CC)c1ccc(NC(=O)/C=C/c2cc(Br)ccc2OC)cc1`, the inhibition was 6.9% (inactive).

Turning to `COC(=O)C(N)Cc1ccc(O)c(O)c1` (stereo not drawn), the inhibition was 56.9% (active).

On to `O=C(O)c1ccccc1Cc1nc2cc(Cl)ccc2c(=O)[nH]1`, for which the inhibition was -7.4% (inactive).

Take `CCOC(=O)C1=C(C)N(C)C(=O)NC1c1c(C)nn(-c2ccc(C)cc2)c1Cl` (stereo not drawn): the inhibition is -6.5% (inactive).

On to `Fc1ccc(-c2nnc3sc(C4COc5ccccc5O4)nn23)cc1` (stereo not drawn), for which the inhibition was 0.9% (inactive).

For the compound `CCOc1cc(/C=C2\C(=O)N(Cc3ccco3)C(C)=C2C(=O)OC)ccc1O`, the inhibition is 27.7% (inactive).

Turning to `O=C(Nc1cccc(S(=O)(=O)N2CCOCC2)c1)c1cn(-c2ccccc2)nc1-c1ccc(F)cc1`, the inhibition was 6.6% (inactive).

On to `CC(C(=O)Nc1ccccc1C(=O)O)n1c(C(F)(F)F)nc2ccccc21` (stereo not drawn), for which the inhibition was 1.2% (inactive).

For the compound `COc1ccc(OC)c(NC(=O)c2cc3c(=O)n4ccccc4nc3n2C)c1`, the inhibition is -10.9% (inactive).

In the case of `O=C(CCCc1c[nH]c2ccccc12)NCC1COc2ccccc2O1` (stereo not drawn), the inhibition was -0.7% (inactive).

As for `COc1ccc(C2CC(c3ccccc3)=NN2C(=S)Nc2ccccc2)cc1` (stereo not drawn), the inhibition was 9.4% (inactive).

Regarding `C/C(=N/NC(=O)c1ccncc1)c1c[nH]c2ccccc12`, the inhibition was -0.2% (inactive).

Consider `CCOC(=O)c1sc(=S)n(-c2ccccc2)c1N`, for which the inhibition was -2.1% (inactive).

On to `Cc1cccc2sc(N(CCCN(C)C)C(=O)c3cc4ccccc4oc3=O)nc12`, for which the inhibition is 11.8% (inactive).

`O=C(O)[C@@H]1CSC2(CCSC2)N1` (stereo partly drawn): the inhibition was -0.6% (inactive).

Turning to `CC(=O)OCCCNc1cc(Sc2ccc(Cl)cc2)c2nonc2c1[N+](=O)[O-]`, the inhibition is 30.1% (inactive).

In the case of `CCNC(=O)c1sc(=S)n(CC)c1N`, the inhibition is 6.5% (inactive).

In the case of `Cc1ccc(NCCC(=O)c2cccc([N+](=O)[O-])c2)c(C)c1`, the inhibition is 55.7% (active).

Take `COC(=O)c1c(-c2ccccc2)csc1NC(=O)C1CC=CCC1C(=O)O` (stereo not drawn): the inhibition is -6.8% (inactive).

As to `COc1cc2c(C(=O)OCCN(C)C)c(CSc3ccccc3)n(C)c2cc1Br`, the inhibition is 3.3% (inactive).

With `[O-][N+]1=c2ccc(Nc3ccccc3)cc2=NC12CCCCC2`, the inhibition is 79.7% (active).

For `COc1cc(C(=S)N2CCCC2)cc(OC)c1O`, the inhibition is 17.5% (inactive).

For `Cc1ncc(C[n+]2csc(CCOC(=O)CC34CC5CC(CC(C5)C3)C4)c2C)c(N)n1`, the inhibition was -0.1% (inactive).

Regarding `Cc1ccc2c(c1)n([O-])c1c([n+]2=O)CCCC1`, the inhibition was 17.7% (inactive).

On to `O=C(c1cnn2c(C(F)F)cc(C3CC3)nc12)N1CCOCC1`, for which the inhibition is 53.1% (active).

As for `S=C(Nc1cccc(Cl)c1)Nc1cccc2cnccc12`, the inhibition was 57.2% (active).

With `CCOC(=O)C1(C)C=C(Nc2ccc(OCC)cc2)C(=O)N1c1ccccc1` (stereo not drawn), the inhibition was 11.1% (inactive).

For the compound `COc1cc(NC(=O)C(C)Oc2ccccc2)c(C(=O)O)cc1OC` (stereo not drawn), the inhibition is 10.7% (inactive).
